Test [1] is described as follows: Cell Viability - Jurkat (AID 426;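 active means dose-dependent loss of cell ATP signal giving a full or clear fitted curve, ranked by lower potency value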;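 further: potency means the concentration at half of the fitted maximal effect; cells exposed to compound for 40 hours at 37 °C before ATP read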). The settings on record: qHTS. Summed up: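 Cytotoxicity was scored as loss of cellular ATP, measured by luciferase-based luminescence, in Jurkat clone E6-1 cells after 40 h compound treatment; tamoxifen and doxorubicin served as positive controls.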
Test [2] in a line: Cell Viability - Hek293 (AID 427;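 active means compounds whose dose-response curve shows a full or clear partial loss of cell viability, called from curve shape rather than a numeric limit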;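 further: potency means the concentration at half of the fitted maximal effect; cells exposed to compound for 40 hours at 37 °C before reading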). The settings on record: qHTS. Summed up:
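qHTS, human embryonic kidney (adenovirus-transformed) cells; 40 hr cpd, 37 °C; CellTiter-Glo ATP luminescence. Norm: DMSO = 0, 100 uM tamoxifen = 100% inhibition. Hill-fit AC50.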
A general note: Quantitative high-throughput screening tests each substance at several concentrations.

Test [3] in a line: Cell Viability - HepG2 (AID 433). Further: potency means the concentration at half of the fitted maximal effect. The settings on record: qHTS. The method in brief: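 Read-out is luciferase-based quantitation of cellular ATP as a measure of viable HepG2 cells after 40 h treatment at 37 °C. Signal decrease is scaled between DMSO-only and 100 uM tamoxifen controls, with AC50 fitted by the Hill equation.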
Test [4] in a line: Cell Viability - MRC5 (AID 434).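 Further: potency means the concentration at half of the fitted maximal effect; cells exposed to compound for 40 hours at 37 °C; potency reflects cytotoxicity seen as loss of intracellular ATP.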 The following applies: MRC5 lung fibroblast viability, qHTS. Summed up:
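AC50 values come from Hill-equation fits of intracellular ATP loss, measured by CellTiter-Glo luminescence. Normal lung fibroblasts (MRC5) had 40 hr compound treatment at 37 C, normalized between DMSO and 100 uM tamoxifen.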

Test [5] is described as follows: Cell Viability - SK-N-SH (AID 435).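 Further: potency means the concentration at half of the fitted maximal effect; compound exposure lasted 40 h at 37 °C.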 The following applies: SK-N-SH neuroblastoma cell viability qHTS. Summed up: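 Luminescent ATP signal served as the viability read-out after 40 hours of compound treatment of human neuroblastoma SK-N-SH cells. Concentration-response data, scaled between DMSO and 100 uM tamoxifen, gave AC50 values by standard Hill modeling.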
A short description of test [6]: Cell Viability - N2a (AID 540; active means well fitted curve in the direction sought with a large enough effect; an effect the other way counts as inactive or inconclusive;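 further: cells exposed to compound for 40 h at 37 °C; plate controls were DMSO alone for no effect and tamoxifen control for full effect; nearly all actives have a fitted effect of over 45% in size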). The settings on record: N2a mouse neuroblastoma cell viability; series mostly up to 92.2 µM. Summed up: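 In this qHTS cytotoxicity screen, ATP-dependent luciferase luminescence reports viable N2a cells after a 40 hr compound exposure in complete culture medium. Potencies are AC50 values from standard Hill equation fits.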
Test [7] in a line: Cell Viability - NIH 3T3 (AID 541; active means well fitted curve in the direction sought with a large enough effect; an effect the other way counts as inactive or inconclusive;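 further: plate controls were DMSO alone for no effect and tamoxifen positive control for full effect; nearly all actives have a fitted effect of over 25% in size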). The settings on record: NIH 3T3 cell viability, qHTS; series mostly up to 92.2 µM. The method in brief:
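In this cytotoxicity screen, acute toxicity is scored as an ATP drop measured by CellTiter-Glo in NIH 3T3 fibroblasts following a 40 hr, 37 °C incubation with compound.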

Test [8] is described as follows: Cell Viability - HUV-EC-C (AID 542; active means well fitted curve in the direction sought with a large enough effect; an effect the other way counts as inactive or inconclusive; further: on the % scale 0 is the no-effect control and ±100 the full control effect; nearly all actives have a fitted effect of over 35% in size). The following applies: HUV-EC-C endothelial cell viability, qHTS; series mostly up to 92.2 µM. The method in brief:
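Concentration-dependent ATP loss in HUV-EC-C cells is the measure. Exposure lasts 40 hr at 37 °C; luminescence follows CellTiter-Glo addition, and Hill fits give AC50.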

Test [9] can be described thus: Cell Viability - H-4-II-E (AID 543; active means well fitted curve in the direction sought with a large enough effect; an effect the other way counts as inactive or inconclusive; further: on the % scale 0 is the no-effect control and ±100 the full control effect; nearly all actives have a fitted effect of over 35% in size). The following applies: H-4-II-E rat hepatoma viability; series mostly up to 92.2 µM. Summed up:
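AC50 from Hill-modelled qHTS concentration-response curves. H-4-II-E rat hepatoma cells in complete medium, 40 hr exposure at 37 °C, viability by CellTiter-Glo ATP luminescence.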

A short description of test [10]: Cell Viability - SH-SY5Y (AID 544; active means well fitted curve in the direction sought with a large enough effect; an effect the other way counts as inactive or inconclusive;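 further: 0% = DMSO alone and -100% = 100 µM tamoxifen; nearly all actives have a fitted effect of over 55% in size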). The settings on record: SH-SY5Y neuroblastoma cell viability; series mostly up to 92.2 µM. Summed up: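 Quantitative HTS in SH-SY5Y neuroblastoma cells, 40 hr treatment at 37 °C, ATP content by luciferase luminescence; AC50 from Hill fits.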
Test [11] is described as follows: Cell Viability - Renal Proximal Tubule (AID 545; active means well fitted curve in the direction sought with a large enough effect; an effect the other way counts as inactive or inconclusive;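 further: 0% = DMSO only and -100% = 100 µM tamoxifen; nearly all actives have a fitted effect of over 40% in size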). The following applies: renal proximal tubule cells viability, primary cells of rat origin; series mostly up to 91.7 µM. The method in brief: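 Luminescent ATP signal (CellTiter-Glo) served as the viability read-out after 40 hr compound exposure of freshly isolated rat proximal tubule cells at 37 °C. Concentration-dependent ATP loss was fitted with the Hill equation to give AC50.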

Test [12] is described as follows: Cell Viability - Mesenchymal (AID 546; active means well fitted curve in the direction sought with a large enough effect; an effect the other way counts as inactive or inconclusive;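 further: cells exposed to compound for 40 hours before reading; 0% = DMSO only and -100% = 100 µM tamoxifen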). The settings on record: mesenchymal cells viability, qHTS; series mostly up to 91.7 µM. The method in brief:
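CellTiter-Glo luminescence (intracellular ATP, 20 min room temperature) after 40 hr compound exposure at 37 °C of 1000 glomerulus-derived human kidney mesenchymal cells/well; AC50 values obtained by fitting qHTS concentration-response data to the Hill equation.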

For test [13], the target named is Peroxisome proliferator-activated receptor gamma (Homo sapiens) (UniProt P37231). Nature of the test: qHTS assay for small molecule agonists of peroxisome proliferator-activated receptor gamma signaling (AID 588536; active means well fitted curve in the direction sought with a large enough effect in the signal ratio, with a control signal flat, not every such curve was filed as active; the % refers to the signal ratio). The following applies: HEK293 PPARg-UAS-bla, beta-lactamase ratio, 16 h, percent of rosiglitazone response, DMSO as zero; series mostly up to 76.7 µM. Summed up: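 Beta-lactamase reporter read-out: CCF4 fluorescence (ex 405, em 460/530 nm) after 2 h at RT. HEK293 GeneBLAzer cells were treated for 16 h at 37 C. Hill fits gave EC50 and efficacy versus 2 uM rosiglitazone (100%) and DMSO (0%).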
Sequence of Peroxisome proliferator-activated receptor gamma (Homo sapiens) (P37231 whole entry, looked up): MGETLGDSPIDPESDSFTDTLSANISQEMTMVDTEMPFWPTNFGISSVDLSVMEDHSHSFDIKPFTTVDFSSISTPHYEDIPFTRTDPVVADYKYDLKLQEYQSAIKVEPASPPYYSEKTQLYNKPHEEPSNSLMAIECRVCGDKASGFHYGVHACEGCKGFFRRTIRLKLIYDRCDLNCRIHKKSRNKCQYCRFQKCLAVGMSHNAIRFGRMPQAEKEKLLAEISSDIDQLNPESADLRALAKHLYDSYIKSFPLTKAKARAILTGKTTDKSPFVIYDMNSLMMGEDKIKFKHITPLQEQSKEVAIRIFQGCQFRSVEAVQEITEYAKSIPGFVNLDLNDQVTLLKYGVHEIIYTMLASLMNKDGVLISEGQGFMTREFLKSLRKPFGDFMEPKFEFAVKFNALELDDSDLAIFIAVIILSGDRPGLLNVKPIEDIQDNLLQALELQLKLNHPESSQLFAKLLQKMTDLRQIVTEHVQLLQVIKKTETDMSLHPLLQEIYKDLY

Test [14] deals with Vitamin D3 receptor (Homo sapiens) (UniProt P11473). Nature of the test: qHTS assay for small molecule antagonists of vitamin D receptor signaling (AID 588541).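 Further: receptor activated by calcitriol during compound treatment; on the % scale 0 is the no-effect control and ±100 the full control effect.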 The settings on record: HEK293T VDR-UAS-bla, beta-lactamase ratio, antagonist mode; series mostly up to 76.7 µM. The method in brief: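 Antagonist-mode beta-lactamase reporter assay: HEK293T VDR-UAS-bla cells were exposed to titrated compound alongside 1-alpha,25-dihydroxyvitamin D3 at 3 nM final for 16 h. Values were normalized to the 50 nM agonist control and DMSO basal, with IC50 and efficacy from Hill equation fits.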
Sequence of Vitamin D3 receptor (Homo sapiens) (P11473 whole entry, looked up): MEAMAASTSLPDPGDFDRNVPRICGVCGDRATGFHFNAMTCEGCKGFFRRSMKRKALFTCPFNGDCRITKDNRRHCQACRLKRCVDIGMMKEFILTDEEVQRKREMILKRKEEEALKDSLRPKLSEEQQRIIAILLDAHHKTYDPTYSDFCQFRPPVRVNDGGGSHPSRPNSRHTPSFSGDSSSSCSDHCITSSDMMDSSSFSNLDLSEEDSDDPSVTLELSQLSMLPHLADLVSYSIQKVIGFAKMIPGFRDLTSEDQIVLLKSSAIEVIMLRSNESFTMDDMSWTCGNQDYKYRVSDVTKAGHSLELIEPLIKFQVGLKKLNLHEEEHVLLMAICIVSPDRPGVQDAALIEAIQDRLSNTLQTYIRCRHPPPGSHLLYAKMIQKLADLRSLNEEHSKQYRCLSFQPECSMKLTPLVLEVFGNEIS

The target is the same in test [15]. Description: qHTS assay for small molecule agonists of vitamin D receptor signaling (AID 588543).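 Further: 0% = DMSO basal and 100% = reference agonist control.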 The settings on record: HEK293T VDR-UAS-bla, beta-lactamase ratio, 16 h; series mostly up to 76.8 µM. The method in brief: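 Reporter cells (HEK293T, VDR-UAS-bla) were seeded in medium with 2% charcoal-stripped serum and incubated 5 h, then compounds in concentration series were added for 16 h at 37 °C. Stimulation was scaled between DMSO basal and 50 nM 1α,25-dihydroxyvitamin D3.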

Test [16] is described as follows: qHTS assay for small molecule agonists of retinoid X receptor alpha signaling (AID 588544). The following applies: HEK293T RXRa-UAS-bla, beta-lactamase reporter, 18 h; 530 nm emission.
For test [17], the target named is Retinoic acid receptor RXR-alpha (Homo sapiens) (UniProt P19793). Described as above. The following applies: HEK293T RXRa-UAS-bla, beta-lactamase reporter, 18 h; series mostly up to 76.7 µM.
Sequence of Retinoic acid receptor RXR-alpha (Homo sapiens) (P19793 whole entry, looked up): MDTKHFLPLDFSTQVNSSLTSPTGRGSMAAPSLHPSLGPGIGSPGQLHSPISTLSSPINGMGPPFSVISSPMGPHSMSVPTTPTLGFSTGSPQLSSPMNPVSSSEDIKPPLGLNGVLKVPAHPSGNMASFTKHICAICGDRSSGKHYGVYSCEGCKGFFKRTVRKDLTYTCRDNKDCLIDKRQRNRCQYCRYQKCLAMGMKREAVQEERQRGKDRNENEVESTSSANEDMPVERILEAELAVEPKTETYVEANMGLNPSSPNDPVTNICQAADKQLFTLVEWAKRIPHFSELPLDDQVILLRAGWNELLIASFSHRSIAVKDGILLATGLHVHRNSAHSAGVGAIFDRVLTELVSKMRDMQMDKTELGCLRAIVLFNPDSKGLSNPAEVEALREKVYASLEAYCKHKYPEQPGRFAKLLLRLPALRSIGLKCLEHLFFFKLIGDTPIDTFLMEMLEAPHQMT
Test [18] deals with Thyroid hormone receptor beta (Homo sapiens) (UniProt P10828). Nature of the test: qHTS assay for small molecule agonists of thyroid hormone receptor beta signaling (AID 588545). The settings on record: TR-UAS-bla GripTite HEK 293, beta-lactamase ratio, agonist mode, 18 h, percent of T3 response, DMSO as zero; series mostly up to 76.7 µM. Summed up:
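Agonist-mode beta-lactamase reporter assay, HEK 293 cells, 2% charcoal/dextran FBS; cells plated 4 hrs, compound 18 hrs at 37 C, CCF4 2 hrs RT. Normalized to 10 nM T3 (100%) and DMSO (0%); Hill fit gives EC50, efficacy.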

Test [19] is described as follows: qHTS assay for small molecule antagonists of retinoid X receptor alpha signaling (AID 588546; active means well fitted inhibition curve with a large enough effect in the signal ratio, with a control signal flat, not every such curve was filed as active; the % refers to the signal ratio;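 further: cells stimulated with 9-cis-retinoic acid as agonist; on the % scale 0 is the no-effect control and ±100 the full control effect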). The following applies: HEK293T RXRa-UAS-bla, beta-lactamase ratio, antagonist mode; measured here: W530 green channel, cytotoxicity proxy. Summed up:
(§1)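 Beta-lactamase reporter inhibition, read as CCF4 fluorescence ratio (ex 405, em 460/530 nm) after 2 h at RT. HEK293T UAS-bla cells, 2500/well, were stimulated with 9-cis-RA at 500 or 100 nM final alongside test compound for 18 h at 37 C.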

Test [20] concerns the target Retinoic acid receptor RXR-alpha (Homo sapiens) (UniProt P19793). Described as above. The settings on record: HEK293T RXRa-UAS-bla, beta-lactamase ratio, antagonist mode. The method in brief: as §1

Where “and” joins values, the source holds several entries; their conditions need not be identical. Equal entries are not always repeated. Inconclusive results are not listed. Calls of active or inactive are those of the source. Unless noted, the call rests on the fitted dose curve.

Sequence of Thyroid hormone receptor beta (Homo sapiens) (P10828 whole entry, looked up): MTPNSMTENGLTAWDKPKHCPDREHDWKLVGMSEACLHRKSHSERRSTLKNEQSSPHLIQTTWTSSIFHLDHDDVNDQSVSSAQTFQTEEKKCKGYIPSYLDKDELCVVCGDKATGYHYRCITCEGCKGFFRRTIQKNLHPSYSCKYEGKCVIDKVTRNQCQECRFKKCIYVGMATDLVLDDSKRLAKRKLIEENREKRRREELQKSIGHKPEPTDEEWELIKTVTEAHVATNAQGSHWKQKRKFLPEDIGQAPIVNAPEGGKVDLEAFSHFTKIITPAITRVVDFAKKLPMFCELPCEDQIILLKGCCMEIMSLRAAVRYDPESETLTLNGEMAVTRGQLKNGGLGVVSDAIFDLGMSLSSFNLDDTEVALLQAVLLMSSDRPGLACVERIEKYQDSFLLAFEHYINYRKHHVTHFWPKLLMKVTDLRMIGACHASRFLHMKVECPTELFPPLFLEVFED

For `Cc1occc(=O)c1O`, the Potency in test [1], in [2], in [3], in test [4] and in test [5] was > 92 µM (inactive) throughout. Also, the result in test [6], in [7], in test [8], in [9], in test [10] and in test [11] was inactive. Further, the result in [13], in test [14], in [15], in [17] and in [18] was inactive. The Potency entry in [12] was “inactive”. Besides, the max response was -12.3% in [16], -0.914% in test [19] and -8.46% (inactive) in test [20].
`CC1=CC(=O)CC(C)(C)C1(O)/C=C/C(C)=C\C(=O)O` (stereo not given): the Potency in test [1], in test [2], in [3], in test [4] and in [5] was > 92 µM (inactive) in each case. The compound was classed as inactive in [6], in test [7], in test [8], in test [9], in test [10] and in [11]. The result in [13], in test [14], in [15], in [17] and in [18] was inactive. Moreover, in test [12], the Potency result is “inactive”. Further, the max response in test [16] is -10.1%; in test [19], -3.21%; in test [20], 0.0259% (inactive).
Take `C=C(C)[C@H]1CC=C(C)C(=O)C1`: the Potency in test [1], in test [2], in test [3], in [4] and in [5] was > 92 µM (inactive) in each case. Also, the call in test [6], in [7], in [8], in test [9], in test [10] and in test [11] was inactive. Further, the outcome in [13], in test [14], in test [15], in test [17] and in test [18] was inactive. Further, the Potency entry in [12] is “inactive”. Besides, the max response in [16] is 2.29% and 4.34%; in [19] it was -6.91% and -9.16%; in test [20] it was 30% (inactive) and -16.7% (inactive).
Turning to `C=CC(C)(O)CCC=C(C)C` (stereo not given), the Potency in test [1], in test [2], in [3], in test [4] and in test [5] was > 92 µM (inactive) each time. The call in [6], in [7], in test [8], in test [9], in test [10] and in test [11] was inactive. Also, the result in test [13], in [14], in test [15], in [17] and in [18] was inactive. In [12], the Potency result was “inactive”. Further, the max response in [16] was -15.4% and -5.89%; in test [19], -4.18% and -11.2%; in [20], -7.55% (inactive) and -18.1% (inactive).
For `COS(C)(=O)=O`, the Potency in test [1], in test [2], in test [3], in [4] and in test [5] was > 92 µM (inactive) in each case. Also, the compound was called inactive in test [6], in test [7], in test [8], in [9], in [10] and in [11]. Further, the result in [13], in [14], in test [15], in test [17] and in test [18] was inactive. The Potency result in test [12] was “inactive”. Further, the max response in test [16] is -12%; in [19], -12.9%; in test [20], -3.69% (inactive).
